Measured values: the supplement of paper PMC10037445
Over roughly 2,900 compounds, “NF-kB SEAP reporter activity, fold change vs agonist alone” has its median near 0.99; the highest 2% begin near 2.6. The sample holds the highest values, similar compounds and a random draw of the others, so the mix is not that of the screen.

Tests used:
RAW-Dual [1] = test: NF-kB SEAP reporter activity, fold change vs agonist alone; cytotoxicity flag (confluency mask): not cytotoxic; higher = enhanced NF-kB activity
Outline: (§1)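 Reporter activity is given as fold change relative to agonist-alone wells. To measure it, 50 nL of library stock was pin-tooled onto RAW-Dual macrophages (50,000 cells/well, DMEM, 384-well plates), a PRR agonist followed 1 h later, and cells stayed at 37 °C, 5% CO2. Twenty hours on, supernatant was assayed for IRF (QuantiLuc luminescence) and NF-κB (QuantiBlue, 620 nm absorbance), and wells under 70% of agonist-control IncuCyte confluency in both mask sets were marked cytotoxic.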

RAW-Dual [2] = test: NF-kB SEAP reporter activity, fold change vs agonist alone; higher = enhanced NF-kB activity
Outline: as §1

RAW-Dual [3] = test: NF-kB SEAP reporter activity, fold change vs agonist alone; cytotoxicity flag (confluency mask): cytotoxic (confluency <70% of control); higher = enhanced NF-kB activity
Outline: as §1

[4] = agonist: ODN 1826 (TLR9) 0.5 ug/mL
[5] = agonist: Pam2CSK4 (TLR2/6) 0.1 ug/mL
[6] = agonist: Pam3CSK4 (TLR2/1) 0.1 ug/mL
[7] = library stock concentration (final ~1000-fold dilution): 10 mM, cytotoxicity flag (confluency mask): not cytotoxic, agonist: Imiquimod (TLR7) […]
[8] = library stock concentration (final ~1000-fold dilution): 10 mM, cytotoxicity flag (confluency mask): not cytotoxic, agonist: MPLA (TLR4) […]
[9] = library stock concentration (final ~1000-fold dilution): 10 mM, cytotoxicity flag (confluency mask): cytotoxic (confluency <70% of control), agonist: Imiquimod (TLR7) […]
[10] = library stock concentration (final ~1000-fold dilution): 10 mM, cytotoxicity flag (confluency mask): cytotoxic (confluency <70% of control), agonist: MPLA (TLR4) […]
[11] = library stock concentration (final ~1000-fold dilution): 2 mM, cytotoxicity flag (confluency mask): not cytotoxic, agonist: Imiquimod (TLR7) […]
[12] = library stock concentration (final ~1000-fold dilution): 2 mM, cytotoxicity flag (confluency mask): not cytotoxic, agonist: MPLA (TLR4) […]

O=C(O)c1ccc(CSc2nc(-c3ccccc3)cc(N3CCN(c4ccccc4Cl)CC3)n2)cc1 (library stock concentration (final ~1000-fold dilution): 10 mM)
NF-kB SEAP reporter activity (RAW-Dual [1]; agonist: LPS (TLR4) 0.1 ug/mL): 0.736
NF-kB SEAP reporter activity (RAW-Dual [1]; [4]): 0.584
NF-kB SEAP reporter activity (RAW-Dual [1]; [5]): 0.248
NF-kB SEAP reporter activity (RAW-Dual [1]; [6]): 0.392

O=C(O)c1ccc(CSc2nc(-c3ccccc3)cc(N3CCN(c4ccccc4Cl)CC3)n2)cc1
NF-kB SEAP reporter activity (RAW-Dual [2]; [7]): 0.515
NF-kB SEAP reporter activity (RAW-Dual [2]; [8]): 0.868

CC(C)CC(NC(=O)CNC(=O)c1cc(Cl)ccc1Cl)B1OC(=O)CC(CC(=O)O)(C(=O)O)O1 (stereo not drawn)
NF-kB SEAP reporter activity (RAW-Dual [2]; [7]): 0.956
NF-kB SEAP reporter activity (RAW-Dual [2]; [8]): 0.913

CC(C)CC(NC(=O)CNC(=O)c1cc(Cl)ccc1Cl)B1OC(=O)CC(CC(=O)O)(C(=O)O)O1 (stereo not drawn) (library stock concentration (final ~1000-fold dilution): 10 mM)
NF-kB SEAP reporter activity (RAW-Dual [1]; agonist: LPS (TLR4) 0.1 ug/mL): 0.585
NF-kB SEAP reporter activity (RAW-Dual [1]; [4]): 0.938
NF-kB SEAP reporter activity (RAW-Dual [1]; [5]): 0.905
NF-kB SEAP reporter activity (RAW-Dual [1]; [6]): 0.999

O=c1cc(N2CCOCC2)oc2c(-c3ccccc3)cccc12
NF-kB SEAP reporter activity (RAW-Dual [2]; [9]): 1.07
NF-kB SEAP reporter activity (RAW-Dual [2]; [10]): 1.63

O=c1cc(N2CCOCC2)oc2c(-c3cccc4c3sc3ccccc34)cccc12
NF-kB SEAP reporter activity (RAW-Dual [2]; [11]): 1.46
NF-kB SEAP reporter activity (RAW-Dual [2]; [12]): 2.31

O=c1cc(N2CCOCC2)oc2c(-c3ccccc3)cccc12 (library stock concentration (final ~1000-fold dilution): 10 mM)
NF-kB SEAP reporter activity (RAW-Dual [3]; agonist: LPS (TLR4) 0.1 ug/mL): 1.81
NF-kB SEAP reporter activity (RAW-Dual [3]; [4]): 1.34
NF-kB SEAP reporter activity (RAW-Dual [3]; [5]): 0.984
NF-kB SEAP reporter activity (RAW-Dual [3]; [6]): 1.19

O=c1cc(N2CCOCC2)oc2c1ccc1ccccc12 (library stock concentration (final ~1000-fold dilution): 2 mM)
NF-kB SEAP reporter activity (RAW-Dual [1]; agonist: LPS (TLR4) 0.1 ug/mL): 1.12
NF-kB SEAP reporter activity (RAW-Dual [1]; [4]): 1
NF-kB SEAP reporter activity (RAW-Dual [1]; [5]): 0.982
NF-kB SEAP reporter activity (RAW-Dual [1]; [6]): 1.07

O=c1cc(N2CCOCC2)oc2c(-c3cccc4c3sc3ccccc34)cccc12 (library stock concentration (final ~1000-fold dilution): 2 mM)
NF-kB SEAP reporter activity (RAW-Dual [1]; agonist: LPS (TLR4) 0.1 ug/mL): 5.39
NF-kB SEAP reporter activity (RAW-Dual [1]; [4]): 1.43
NF-kB SEAP reporter activity (RAW-Dual [1]; [5]): 1.05
NF-kB SEAP reporter activity (RAW-Dual [1]; [6]): 2.43

O=c1nc(N2CCOCC2)oc2c(-c3cccc4c3sc3ccccc34)cccc12 (library stock concentration (final ~1000-fold dilution): 10 mM)
NF-kB SEAP reporter activity (RAW-Dual [1]; agonist: LPS (TLR4) 0.1 ug/mL): 3.45
NF-kB SEAP reporter activity (RAW-Dual [1]; [4]): 1.08
NF-kB SEAP reporter activity (RAW-Dual [1]; [5]): 0.718
NF-kB SEAP reporter activity (RAW-Dual [1]; [6]): 1.38

O=c1nc(N2CCOCC2)oc2c(-c3cccc4c3sc3ccccc34)cccc12
NF-kB SEAP reporter activity (RAW-Dual [2]; [7]): 1.1
NF-kB SEAP reporter activity (RAW-Dual [2]; [8]): 1.85

O=c1cc(N2CCOCC2)oc2c1ccc1ccccc12
NF-kB SEAP reporter activity (RAW-Dual [2]; [11]): 1.04
NF-kB SEAP reporter activity (RAW-Dual [2]; [12]): 0.989

CC(=O)N1CCCC1C(=O)NC(Cc1c[nH]cn1)C(=O)NC(CO)C(=O)NC(CS)C(=O)NC(CC(N)=O)C(N)=O (stereo not drawn)
NF-kB SEAP reporter activity (RAW-Dual [2]; library stock concentration (final ~1000-fold dilution): 10 mM water, cytotoxicity flag (confluency mask): not cytotoxic, agonist: Imiquimod (TLR7) […]): 0.979
NF-kB SEAP reporter activity (RAW-Dual [2]; library stock concentration (final ~1000-fold dilution): 10 mM water, cytotoxicity flag (confluency mask): not cytotoxic, agonist: MPLA (TLR4) […]): 1.06

CC(=O)N1CCCC1C(=O)NC(Cc1c[nH]cn1)C(=O)NC(CO)C(=O)NC(CS)C(=O)NC(CC(N)=O)C(N)=O (stereo not drawn) (library stock concentration (final ~1000-fold dilution): 10 mM water)
NF-kB SEAP reporter activity (RAW-Dual [1]; agonist: LPS (TLR4) 0.1 ug/mL): 1.15
NF-kB SEAP reporter activity (RAW-Dual [1]; [4]): 1.22
NF-kB SEAP reporter activity (RAW-Dual [1]; [5]): 1.19
NF-kB SEAP reporter activity (RAW-Dual [1]; [6]): 1.02

CC(C)COc1ccc(CNC(=O)N(Cc2ccc(F)cc2)C2CCN(C)CC2)cc1.CC(C)COc1ccc(CNC(=O)N(Cc2ccc(F)cc2)C2CCN(C)CC2)cc1.O=C(O)C(O)C(O)C(=O)O (library stock concentration (final ~1000-fold dilution): 10 mM)
NF-kB SEAP reporter activity (RAW-Dual [3]; agonist: LPS (TLR4) 0.1 ug/mL): 0.205
NF-kB SEAP reporter activity (RAW-Dual [3]; [4]): 0.239
NF-kB SEAP reporter activity (RAW-Dual [3]; [5]): 0.0981
NF-kB SEAP reporter activity (RAW-Dual [3]; [6]): 0.143

CC(C)COc1ccc(CNC(=O)N(Cc2ccc(F)cc2)C2CCN(C)CC2)cc1.CC(C)COc1ccc(CNC(=O)N(Cc2ccc(F)cc2)C2CCN(C)CC2)cc1.O=C(O)C(O)C(O)C(=O)O
NF-kB SEAP reporter activity (RAW-Dual [2]; [9]): 0.496
NF-kB SEAP reporter activity (RAW-Dual [2]; [10]): 1.23
